Measured values as given in PubChem BioAssay (Tox21).
Inconclusive results are not listed. The source made the active and inactive calls. Unless noted, the call rests on the fitted dose curve; in most records, active means well fitted curve in the direction sought with a large enough effect in the repeat runs; inconclusive means weak or mixed curves; inactive means no such curve, though single readings can be large; an effect the other way counts as inactive or inconclusive.

Key:
[1] = qHTS assay to identify small molecule agonists of H2AX (AID 1224845; active means well fitted activation curve with a large enough effect in the signal ratio in the repeat runs, not every such curve was filed as active; the % refers to the signal ratio)
Method in brief: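 Phospho-H2AX Ser139 measured by HTRF (ex 320 nm; em 665 and 620 nm) after 24 hr antibody incubation. Compounds, 15 concentrations, 0.76% DMSO, were applied to CHO-K1 cells for 3hr at 37C before lysis.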

[2] = qHTS assay to identify small molecule agonists of the hypoxia (HIF-1) signaling pathway (AID 1224846; active means well fitted activation curve with a large enough effect in the signal ratio in the repeat runs, not every such curve was filed as active; the % refers to the signal ratio)
Method in brief: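 Measured by blue/green FRET after loading CCF4-AM: beta-lactamase expressed from a hypoxia response element in ME-180 cells. Test agents were delivered in DMSO and left 17 hrs; cells had been plated 5 hrs earlier in low-serum (0.5% dialyzed FBS) medium.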

[3] = qHTS assay to identify small molecule agonists of H2AX - cell viability counter screen (AID 1224847; calls by dose curve;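 further: wild-type CHO-K1 cells; top concentration of the series differs between compounds; nearly all actives have a fitted effect of over 30% in size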)
Method in brief: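 CHO-K1 cells plated overnight at 37C, then exposed 3 h at 37C to compounds at 15 concentrations (0.76% DMSO final). Viability by CellTiter-Glo luminescence after 30 min at room temperature.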

[4] = qHTS RealTime-Glo MT Cell Viability Assay in HepG2 cells - 24 hour (AID 1224867); further: nearly all actives have a fitted effect of over 50% in size
Method in brief: (§1)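 Viability was tracked continuously by NanoLuc luminescence from prosubstrate reduced by living HepG2 cells, at successive time points over 40 h of compound exposure. Cells with reagent were preincubated 5 h at 37 °C before compound addition.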

[5] = qHTS RealTime-Glo MT Cell Viability Assay in HEK293 cells - 32 hour (AID 1224868); further: top concentration of the series differs between compounds; nearly all actives have a fitted effect of over 50% in size
Method in brief: (§2)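 Viability tracked continuously by luminescence as live cells reduce a prosubstrate for NanoLuc; HEK293 cells preincubated 5 h, compound-treated at 37 C, and read at 0, 8, 16, 24, 32 and 40 h.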

[6] = A CellTox Green Cytotoxicity Assay to monitor cytotoxicity in HEK293 cells - 0 hour (AID 1224869); further: nearly all actives have a fitted effect of over 50% in size
Method in brief: (§3)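 Each value comes from one timepoint of a single continuous run in which HEK293 cells with CellTox Green were exposed to compound for up to 40 h at 37 C, dye fluorescence rising with cell death.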

[7] = qHTS RealTime-Glo MT Cell Viability Assay in HepG2 cells - 40 hour (AID 1224870); further: nearly all actives have a fitted effect of over 50% in size
Method in brief: (§4)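 Real-time viability: cells seeded at 600 per well together with NanoLuc and cell-permeant prosubstrate, compounds added after 5 h incubation. Luminescence tracked at 0, 8, 16, 24, 32 and 40 h of exposure.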

[8] = qHTS RealTime-Glo MT Cell Viability Assay in HEK293 cells - 16 hour (AID 1224872)
Method in brief: as §2

[9] = qHTS RealTime-Glo MT Cell Viability Assay in HepG2 cells - 8 hour (AID 1224873); further: nearly all actives have a fitted effect of over 55% in size
Method in brief: as §4

[10] = qHTS RealTime-Glo MT Cell Viability Assay in HEK293 cells - 40 hour (AID 1224874); details: RealTime-Glo luminescence; max response: hits give low values; further: nearly all actives have a fitted effect of over 50% in size
Method in brief: (§5)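 qHTS format; HEK293 cells with NanoLuc/prosubstrate reagent, 37 C/5% CO2 for 5 h pre-dosing; compounds 23 nL in DMSO; luminescence at each time point reflects viable cells.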

[11] = qHTS RealTime-Glo MT Cell Viability Assay in HepG2 cells - 32 hour (AID 1224877); further: nearly all actives have a fitted effect of over 55% in size
Method in brief: as §1

[12] = A CellTox Green Cytotoxicity Assay to monitor cytotoxicity in HepG2 cells - 24 hour (AID 1224878); further: nearly all actives have a fitted effect of over 45% in size
Method in brief: (§6)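 Continuous culture of HepG2 cells with a membrane-impermeant DNA dye; rising fluorescence marks dead cells. Compound exposure lasted up to 40 h at 37 C, with reads every 8 h from 0 h.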

[13] = A CellTox Green Cytotoxicity Assay to monitor cytotoxicity in HepG2 cells - 40 hour (AID 1224879); further: nearly all actives have a fitted effect of over 40% in size
Method in brief: as §6

[14] = qHTS RealTime-Glo MT Cell Viability Assay in HEK293 cells - 0 hour (AID 1224880); further: top concentration of the series differs between compounds; nearly all actives have a fitted effect of over 45% in size
Method in brief: as §5

[15] = A CellTox Green Cytotoxicity Assay to monitor cytotoxicity in HEK293 cells - 40 hour (AID 1224871); further: nearly all actives have a fitted effect of over 45% in size; further: potency means the concentration at half of the fitted maximal effect
Method in brief: as §3

[16] = A CellTox Green Cytotoxicity Assay to monitor cytotoxicity in HepG2 cells - 16 hour (AID 1224876); further: nearly all actives have a fitted effect of over 45% in size
Method in brief: as §6

[17] = qHTS assay to identify small molecule antagonists of the estrogen related receptor (ERR) signaling pathway from Tox21 library (AID 1224848); further: nearly all actives have a fitted effect of over 50% in size; further: potency means the concentration at half of the fitted maximal effect
Method in brief: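 Reading was by luminescence 30 min after ONE-Glo addition. Before that, ERR cells at 2,000 per well had rested 6 h at 37 C/5% CO2 and then received pin-tooled compounds in DMSO for 18 h at 37 C.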

[18] = qHTS assay to identify small molecule agonists of the estrogen related receptor (ERR) signaling pathway from Tox21 library (AID 1224849; calls by dose curve; further: nearly all actives have a fitted effect of over 15% in size); details: ERR reporter cell line, ONE-Glo luciferase, 18 h; at 92.4 µM (top of the series) unless noted
Method in brief: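 We plated ERR reporter cells, waited 6 h, added compounds in DMSO by pin tool and incubated them 18 h at 37 C. ONE-Glo was then added and luminescence read after 30 min.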

[19] = A CellTox Green Cytotoxicity Assay to monitor cytotoxicity in HEK293 cells - 24 hour (AID 1224875); further: nearly all actives have a fitted effect of over 45% in size
Method in brief: as §3

[20] = qHTS assay to identify small molecule agonists of the hypoxia (HIF-1) signaling pathway - cell viability counter screen (AID 1224844; calls by dose curve; further: nearly all actives have a fitted effect of over 50% in size)
Method in brief: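 Luminescent ATP content (CellTiter-Glo, 30 min, room temperature) served as the viability measure in HRE-bla ME-180 cells exposed to compounds for 17 hrs in low-serum medium (0.5% dialyzed FBS).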
On the % scale 0 is the no-effect control and ±100 the full control effect.

NCCCN(CCO)CCO
inactive: Potency [1] | outcome [2] | Potency [3] | Potency [4] | Potency [5] | Potency [6] | Potency [7] | Potency [8] | Potency [9] | max response [10] -7.84% | Potency [11] | Potency [12] | Potency [13] | Potency [14]

CC(C)(C)c1ccc(S)cc1
inactive: Potency [1] | outcome [2] | Potency [3] | Potency [4] | Potency [6] | Potency [7] | Potency [15] | Potency [8] | max response [10] -0.358% | Potency [16] | Potency [11] | Potency [12] | Potency [14]

CC(O)C1CCCCC1 (stereo not given)
inactive: Potency [1] | outcome [2] | Potency [3] | Potency [17] | activity change, positive = activation [18] 6.48% | Potency [4] | Potency [5] | Potency [6] | Potency [7] | Potency [15] | Potency [8] | Potency [9] | Potency [19] | Potency [16] | Potency [11] | Potency [12] | Potency [13] | Potency [14]

CC(C(=O)O)c1ccc(C(=O)c2ccccc2)s1 (stereo not given)
inactive: Potency [20] | Potency [3] | Potency [4] | Potency [5] | Potency [6] | Potency [7] | Potency [15] | Potency [8] | Potency [9] | Potency [19] | Potency [16] | Potency [11] | Potency [12] | Potency [13] | Potency [14]

CC(C)CCCCCCOC(=O)c1ccc(C(=O)OCCCCCCC(C)C)c(C(=O)OCCCCCCC(C)C)c1
inactive: Potency [20] | Potency [4] | Potency [5] | Potency [6] | Potency [7] | Potency [15] | Potency [9] | max response [10] -0.306% | Potency [16] | Potency [11] | Potency [12] | Potency [13] | Potency [14]

Nc1nc(CC(=O)O)cs1
active: Potency [17] 61.3 µM
inactive: Potency [1] | outcome [2] | activity change, positive = activation [18] -48.9% | Potency [4] | Potency [6] | Potency [7] | Potency [15] | Potency [8] | Potency [9] | Potency [11] | Potency [12] | Potency [13] | Potency [14]

O=C(O)C1CCC(C(=O)O)CC1 (stereo not given)
inactive: Potency [1] | outcome [2] | Potency [17] | Potency [4] | Potency [5] | Potency [6] | Potency [7] | Potency [15] | Potency [8] | max response [10] -2.66% | Potency [11] | Potency [12] | Potency [13] | Potency [14]

Cc1cc(CC(=O)O)c(C)n1-c1ccc(Cl)cc1
inactive: Potency [1] | outcome [2] | Potency [3] | Potency [17] | activity change, positive = activation [18] -14.3% [at 42.5 µM] | Potency [4] | Potency [5] | Potency [6] | Potency [7] | Potency [15] | Potency [9] | max response [10] -0.616% | Potency [16] | Potency [11] | Potency [12] | Potency [13] | Potency [14]

O=C1Nc2cc(Cl)ccc2Oc2ccccc21
inactive: Potency [20] | Potency [3] | Potency [4] | Potency [5] | Potency [6] | Potency [7] | Potency [15] | Potency [8] | Potency [9] | max response [10] 5.17% | Potency [19] | Potency [16] | Potency [12] | Potency [13] | Potency [14]

COCCO
inactive: Potency [1] | outcome [2] | Potency [3] | Potency [4] | Potency [5] | Potency [6] | Potency [7] | Potency [15] | Potency [19] | Potency [16] | Potency [11] | Potency [12] | Potency [13] | Potency [14]

N#Cc1cc2ccccc2c2ccccc12
inactive: Potency [1] | outcome [2] | Potency [3] | Potency [4] | Potency [5] | Potency [6] | Potency [7] | Potency [15] | Potency [8] | Potency [9] | max response [10] -18.9% | Potency [19] | Potency [16] | Potency [11] | Potency [12] | Potency [13] | Potency [14]

COc1ccc(OC)c(OC)c1
inactive: Potency [1] | outcome [2] | Potency [3] | Potency [4] | Potency [6] | Potency [7] | max response [10] 15.8% | Potency [19] | Potency [16] | Potency [11] | Potency [12] | Potency [13] | Potency [14]

COc1ccc(C(C)=O)cc1
inactive: Potency [1] | outcome [2] | Potency [3] | Potency [4] | Potency [5] | Potency [6] | Potency [7] | Potency [15] | Potency [8] | Potency [9] | max response [10] 21.1% | Potency [19] | Potency [16] | Potency [11] | Potency [12] | Potency [13] | Potency [14]

CN(c1nccc(=O)[nH]1)C1CCN(c2nc3ccccc3n2Cc2ccc(F)cc2)CC1
inactive: Potency [20] | Potency [3] | Potency [4] | Potency [6] | Potency [7] | Potency [15] | Potency [9] | Potency [19] | Potency [16] | Potency [11] | Potency [12] | Potency [13] | Potency [14]

N#Cc1c(F)cccc1F
inactive: Potency [1] | outcome [2] | Potency [3] | Potency [4] | Potency [5] | Potency [6] | Potency [7] | Potency [9] | Potency [16] | Potency [11] | Potency [12] | Potency [14]

CC(C)(C)c1ccc(OCC2CO2)cc1 (stereo not given)
active: Potency [15] 50 µM
inactive: Potency [20] | Potency [17] | activity change, positive = activation [18] 3.37% | Potency [4] | Potency [5] | Potency [6] | Potency [7] | Potency [9] | max response [10] -5.37% | Potency [16] | Potency [11] | Potency [12] | Potency [13] | Potency [14]

O=C(O)COC(=O)Cc1ccccc1Nc1c(Cl)cccc1Cl
inactive: Potency [1] | outcome [2] | Potency [3] | Potency [17] | activity change, positive = activation [18] 1.12% [at 42.5 µM] | Potency [4] | Potency [5] | Potency [6] | Potency [7] | Potency [15] | max response [10] 5.48% | Potency [16] | Potency [11] | Potency [12] | Potency [13] | Potency [14]
